SMILES strings stand for the structures. The campaign covered roughly 2,400 compounds. About 750 (31%) were called active. The list shows a part of the results. Unmarked numbers belong to inactive results.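 The calls were made as follows: active = median signal gain over dofetilide-blocked control wells reaching their mean plus 3 SD, so readout 1 at least 0; inactive = the rest.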

For this assay, the target named is Voltage-gated inwardly rectifying potassium channel KCNH2 (Homo sapiens) (UniProt Q12809). Briefly: hERG protection against dofetilide inhibition, confirmation, cell-based, thallium flux, duplicate retest, dofetilide IC70 (AID 1835). The note with it: hERG cell line, FluxOR thallium flux, dofetilide-blocked; at 10 µM; hits give high values.
Sequence of Voltage-gated inwardly rectifying potassium channel KCNH2 (Homo sapiens) (Q12809 whole entry, looked up): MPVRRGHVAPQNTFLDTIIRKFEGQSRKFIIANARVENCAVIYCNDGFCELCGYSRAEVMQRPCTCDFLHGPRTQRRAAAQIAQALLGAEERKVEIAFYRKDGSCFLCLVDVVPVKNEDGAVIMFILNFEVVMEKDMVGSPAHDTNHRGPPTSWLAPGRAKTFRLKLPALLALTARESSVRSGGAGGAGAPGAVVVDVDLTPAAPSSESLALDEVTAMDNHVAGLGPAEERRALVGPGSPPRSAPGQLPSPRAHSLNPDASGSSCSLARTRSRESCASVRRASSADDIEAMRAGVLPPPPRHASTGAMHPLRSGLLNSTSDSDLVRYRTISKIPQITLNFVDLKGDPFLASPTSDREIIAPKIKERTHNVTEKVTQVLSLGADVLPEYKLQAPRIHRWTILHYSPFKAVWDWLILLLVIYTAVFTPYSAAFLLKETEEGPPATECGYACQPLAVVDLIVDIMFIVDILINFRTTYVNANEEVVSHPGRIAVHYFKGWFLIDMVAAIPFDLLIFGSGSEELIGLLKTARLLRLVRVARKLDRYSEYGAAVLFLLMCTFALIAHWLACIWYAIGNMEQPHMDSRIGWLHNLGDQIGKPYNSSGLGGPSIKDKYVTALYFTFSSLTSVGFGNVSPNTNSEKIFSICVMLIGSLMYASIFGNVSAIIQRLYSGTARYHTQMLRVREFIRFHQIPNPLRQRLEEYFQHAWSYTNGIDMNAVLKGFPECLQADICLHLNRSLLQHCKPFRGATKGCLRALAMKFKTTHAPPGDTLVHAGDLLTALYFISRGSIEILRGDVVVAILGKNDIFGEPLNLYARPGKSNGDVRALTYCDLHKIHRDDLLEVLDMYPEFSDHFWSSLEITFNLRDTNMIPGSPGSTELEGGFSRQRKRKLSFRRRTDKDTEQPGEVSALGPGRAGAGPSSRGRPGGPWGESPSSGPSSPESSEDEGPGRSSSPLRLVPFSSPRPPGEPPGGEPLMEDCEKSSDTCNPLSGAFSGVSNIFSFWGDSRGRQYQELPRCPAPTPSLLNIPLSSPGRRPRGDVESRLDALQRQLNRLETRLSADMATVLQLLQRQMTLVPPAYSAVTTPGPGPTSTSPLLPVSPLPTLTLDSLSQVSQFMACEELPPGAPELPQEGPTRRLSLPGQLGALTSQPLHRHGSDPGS
Regarding `CCCN1CCN(CCCNC(=O)Cn2nc(C)n3c(cc4cc(OC)ccc43)c2=O)CC1`, the activity increase over dofetilide control, less the hit threshold is -13%.
Turning to `CSc1ccccc1NC(=S)NCc1ccc(Cl)cc1`, the activity increase over dofetilide control, less the hit threshold was -15%.
On to `CC(C)CN1C(=O)/C(=C/c2ccco2)NC1=S`, for which the activity increase over dofetilide control, less the hit threshold was -26%.
With `Oc1c(N=NC(=S)Nc2ccccc2F)c2ccccc2n1Cc1ccccc1Cl`, the activity increase over dofetilide control, less the hit threshold was -2%.
Regarding `CC(/C=C1\SC(=S)N(c2ccc(C(=O)O)cc2)C1=O)=C\c1ccccc1`, the activity increase over dofetilide control, less the hit threshold was -15%.
Take `CCOC(=O)C(=CNc1cc(C)ccn1)C(=O)OCC`: the activity increase over dofetilide control, less the hit threshold is 10% (active).
`COc1ccc2nc(N=Nc3c(O)ccc4ccccc34)sc2c1`: the activity increase over dofetilide control, less the hit threshold is 31% (active).
`C=CCN(CC=C)C(=S)NC(=O)c1ccc(OC)c(Br)c1`: the activity increase over dofetilide control, less the hit threshold was 48% (active).
In the case of `CC(C)CCn1c(=S)[nH]c2ncccc2c1=O`, the activity increase over dofetilide control, less the hit threshold was -1%.
Take `COc1ccc(CCNC(=O)CC(NS(=O)(=O)c2ccc(NC(C)=O)cc2)C(C)C)cc1OC` (stereo not given): the activity increase over dofetilide control, less the hit threshold is -8%.
On to `Cc1ccc(CN2CCN(/N=C/c3ccc(O)c(O)c3)CC2)cc1`, for which the activity increase over dofetilide control, less the hit threshold was 7% (active).
With `ON/C=N/C(=S)Nc1ncc(C(F)(F)F)cc1Cl`, the activity increase over dofetilide control, less the hit threshold was 22% (active).
For the compound `O=C(COc1ccccc1)NC(=S)N1CCc2ccccc21`, the activity increase over dofetilide control, less the hit threshold is 3% (active).
Then `Cc1cccc(NC(=O)CN2C(=O)S/C(=C\c3cccn3-c3cccc(C(=O)O)c3)C2=O)c1`, with 7% (active); and `CC12CN3CC(C)(CN(C1)C3c1ccc3c(c1)OCO3)C2=O` (stereo not given), with -8%; and `COC(=O)c1ccc(NC(=S)NC(=O)c2c(-c3ccccc3)noc2C)cc1`, with -15%.
Regarding `O=C(Cn1cnc2ccccc21)c1ccccc1`, the activity increase over dofetilide control, less the hit threshold was -5%.
Consider `Cc1cc([N+](=O)[O-])c(C)cc1-c1ccc(/C=N/NC(=O)Cn2nnnc2N)o1`, for which the activity increase over dofetilide control, less the hit threshold is 0% (active).
Then `O=C(Nc1ccccc1)OCCCCCOC(=O)Nc1ccccc1`, with -11%; and `COc1cc(CCC(=O)NNC(=O)c2ccc(C)cc2)cc(OC)c1OC`, with -3%.
For the compound `COCCCn1c(=S)[nH]c2c(sc3ccccc32)c1=O`, the activity increase over dofetilide control, less the hit threshold was -3%.
`COC(=O)CCn1[nH]c(=O)c2ccccc2c1=O`: the activity increase over dofetilide control, less the hit threshold was -2%.
With `C=CCN(c1ccccc1)S(=O)(=O)c1cccc(C(=O)Nc2nnc(SCC)s2)c1`, the activity increase over dofetilide control, less the hit threshold is -4%.
`CCc1ccc(C(C)NC(=O)c2ccc(F)cc2)cc1` (stereo not given): the activity increase over dofetilide control, less the hit threshold is 4% (active).
`CCOC(=O)Cc1csc(NC(=S)NC(=O)c2ccc(Cl)cc2)n1`: the activity increase over dofetilide control, less the hit threshold is 11% (active).
For `O=C(CSc1nnc(-c2ccncc2)o1)c1cccc([N+](=O)[O-])c1`, the activity increase over dofetilide control, less the hit threshold was -10%.
Then `O=c1cc(-c2ccccc2)nc2c(-c3ccccc3)c(C(F)(F)F)[nH]n12`, with 56% (active).
As to `COC(=O)c1sc(NC(=S)NC(=O)c2ccc(C)cc2)nc1C`, the activity increase over dofetilide control, less the hit threshold is -3%.
In the case of `COc1cc(/C=C2/OC(=O)c3cc([N+](=O)[O-])ccc32)cc(OC)c1OC`, the activity increase over dofetilide control, less the hit threshold was -10%.
Consider `CC1CC(C)CN(CCCNC(=O)Cc2c(C(=O)O)[nH]c3ccccc23)C1` (stereo not given), for which the activity increase over dofetilide control, less the hit threshold was -14%.
Regarding `CC1=NN(C(=O)c2ccccc2Br)C(O)(c2ccc(Cl)cc2)C1` (stereo not given), the activity increase over dofetilide control, less the hit threshold is -15%.
For the compound `O=C(CN1CCN(c2ccc(Cl)cc2)CC1)Nc1ccc(F)cc1`, the activity increase over dofetilide control, less the hit threshold is -15%.
Turning to `Cc1ccc(Cn2c(=S)[nH]c3ccccc3c2=O)cc1`, the activity increase over dofetilide control, less the hit threshold was 3% (active).
Then `O=C(CN1C(=O)COc2ccccc21)NNC(=O)Nc1ccccc1F`, with -22%; and `COc1ccc(-c2csc(NC(=S)NC(=O)c3ccco3)n2)cc1`, with 11% (active); and `CCOC(=O)Cc1csc(NC(=S)NC(=O)c2ccc(C)cc2)n1`, with -18%.
For the compound `Cc1ccc(C(=O)COC(=O)C2CCC2)cc1`, the activity increase over dofetilide control, less the hit threshold is 4% (active).
With `CCc1cccc2c1NC(=O)C2(O)CC(=O)c1cccs1` (stereo not given), the activity increase over dofetilide control, less the hit threshold was -11%.
In the case of `COc1ccc(N2CC(C(=O)OCC(=O)Nc3ccccc3C)CC2=O)cc1` (stereo not given), the activity increase over dofetilide control, less the hit threshold is -5%.
With `S=c1[nH]nc(-c2n[nH]c3c2CCC3)n1/N=C/C=C/c1ccccc1`, the activity increase over dofetilide control, less the hit threshold was -27%.
`CC(C)(C)OC(=O)N1CCC2(CC1)Oc1ccc(Cl)cc1C(=O)C21CC(c2ccc(Cl)cc2)=NO1` (stereo not given): the activity increase over dofetilide control, less the hit threshold was -19%.
Consider `O=C1N2CCSC2=NC1(NS(=O)(=O)c1ccccc1)C(F)(F)F` (stereo not given), for which the activity increase over dofetilide control, less the hit threshold was 5% (active).
With `CCCN(CCC)C(=S)NC(=O)c1ccc(-c2ccccc2)cc1`, the activity increase over dofetilide control, less the hit threshold is 97% (active).
With `CC(C)(C)c1csc(NC(=O)C2=COCCO2)n1`, the activity increase over dofetilide control, less the hit threshold is -17%.
As for `CCOC(=O)C(=CNc1ccc(OC)cc1[N+](=O)[O-])C(=O)OCC`, the activity increase over dofetilide control, less the hit threshold is -10%.
The value for `COCC(=O)NC1CC2CCC(C1)N2C(=S)Nc1ccccc1C(=O)OC` (stereo not given) was -6%; that for `CC(C)n1c(=S)[nH]c2scc(-c3cccs3)c2c1=O` was 79% (active).
The value for `C/C(=N\Nc1nc2ccccc2nc1C)c1ccccc1O` was 10% (active); that for `Cc1ccc(NC(=O)CN2C(=O)N/C(=C/c3ccccc3OCc3cccc(C(=O)O)c3)C2=O)cc1` was -16%.
Then `O=C(NC1CCCC1)c1ccc(Br)o1`, with -5%; and `CC(C)=CCCC1=CCC2C(=O)NNC(=O)C2C1` (stereo not given), with -11%; and `O=S(=O)(Nc1cccc(-n2cnnn2)c1)c1ccc(Cl)nc1`, with -11%.
For `CCCCSc1nnc(CCC)n1N`, the activity increase over dofetilide control, less the hit threshold is -21%.
For `Cc1ccc(C)c(NC(=S)c2nc3ccccc3s2)c1`, the activity increase over dofetilide control, less the hit threshold is -10%.
As for `CCN1C(=O)[C@H]2[C@@H](c3ccc(-c4ccc(OC)cc4)cc3)N[C@@](C)(C(=O)OC)[C@H]2C1=O`, the activity increase over dofetilide control, less the hit threshold was -4%.
Consider `Nc1nnc(SCC(=O)OCc2ccc(F)cc2)s1`, for which the activity increase over dofetilide control, less the hit threshold was -27%.
Turning to `O=C(NC(=S)Nc1ccccc1)c1csnn1`, the activity increase over dofetilide control, less the hit threshold was 88% (active).
Take `COc1cccc(/C=N/NC(=O)CSc2ccccc2C)c1O`: the activity increase over dofetilide control, less the hit threshold was -5%.
On to `Cc1cc(C)nc(SCc2nnc(SCC(=O)Nc3nc(-c4ccccc4)cs3)n2-c2ccccc2)n1`, for which the activity increase over dofetilide control, less the hit threshold was -19%.
Then `COc1ccccc1CC(=O)Nc1ccc(OC)c(OC)c1`, with -8%; and `COc1ccc(NC(=O)c2ccccc2SC)cc1OC`, with -18%; and `CC(=O)C1=C(C)NC(=O)NC1/C=C/c1ccccc1` (stereo not given), with -1%.
For the compound `Cc1ccc(-c2nc3c(Cl)cc(Cl)cc3c(=O)n2O)cc1`, the activity increase over dofetilide control, less the hit threshold is 83% (active).
Consider `COc1cc(Br)cc(C=Nc2cccc(C(F)(F)F)c2)c1O`, for which the activity increase over dofetilide control, less the hit threshold was -14%.
For `Cc1ccccc1NC1=C/C(=N\S(=O)(=O)c2ccc(C(=O)O)cc2)c2ccccc2C1=O`, the activity increase over dofetilide control, less the hit threshold is -6%.

For the origin of these results see PubChem BioAssay AID1835 (Johns Hopkins Ion Channel Center, 2009).
